Inconclusive results are not listed. The source made the active and inactive calls. Calls follow the shape of the dose curve; as a rule, active = well fitted inhibition curve with a large enough effect; inconclusive = small, poorly fitted or top-dose-only effect; inactive = flat fitted curve, though single readings scatter.
Assays:
Experiment in all cases: qHTS profiling for inhibitors of Plasmodium falciparum proliferation (AID 504749); also: nearly all actives have a fitted effect of over 60% in size
Settings in all cases: P. falciparum in erythrocytes, SYBR Green DNA, 72 h; series mostly up to 28.7 µM
CP194 = system: CP194
In short: (§1)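 Readout was DNA-dye fluorescence from lysed cultures, ex 485/em 535 nm. Parasitized red cells had grown 72 h with compound; data scaled between 0.29 uM artemisinin and DMSO wells and corrected using vehicle-only plates.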

CP201 = system: CP201
In short: as §1

CP203 = system: CP203
In short: as §1

CP211 = system: CP211
In short: as §1

CP215 = system: CP215
In short: as §1

CP217 = system: CP217
In short: as §1

CP237 = system: CP237
In short: as §1

CP238 = system: CP238
In short: as §1

CP247 = system: CP247
In short: as §1

CP250 = system: CP250
In short: as §1

CP252 = system: CP252
In short: as §1

CP256 = system: CP256
In short: as §1

CP262 = system: CP262
In short: as §1

CP265 = system: CP265
In short: as §1

CP266 = system: CP266
In short: as §1

CP268 = system: CP268
In short: as §1

CP269 = system: CP269
In short: as §1

CP286 = system: CP286
In short: as §1

CP291 = system: CP291
In short: as §1

CP260 = system: CP260
In short: as §1

Measured: Potency

O=[n+]1ccn([O-])c2ccccc21
not listed: CP260
inactive: all other assays above

COc1ccc(/C=C/C(=O)OCCC(C)C)cc1
not listed: CP250
inactive: all other assays above

CCCCCc1ccc(C)cc1O
not listed: CP247
inactive: all other assays above

Cc1cc(-c2ccc(N=Nc3ccc4c(S(=O)(=O)O)cc(S(=O)(=O)O)c(N)c4c3O)c(C)c2)ccc1N=Nc1ccc2c(S(=O)(=O)O)cc(S(=O)(=O)O)c(N)c2c1O
not listed: CP260
inactive: all other assays above

CC(=O)NCCCS(=O)(=O)O
not listed: CP260
inactive: all other assays above

CCC(C(=O)NC(N)=O)c1ccccc1 (stereo not drawn)
not listed: CP260
inactive: all other assays above

CC/C=C\C/C=C\C/C=C\C/C=C\C/C=C\CCCC(=O)O
not listed: CP247
inactive: all other assays above

O=c1[nH]c(=O)n([C@H]2C[C@H](O)[C@@H](CO)O2)cc1/C=C/Br
not listed: CP260
inactive: all other assays above

Cc1nc(NS(=O)(=O)c2ccc(N)cc2)nc(C)c1Br
not listed: CP262 | CP260
inactive: all other assays above

CCCCO
not listed: CP215 | CP266
inactive: all other assays above

C=C(C)C1CC=C(C)CC1 (stereo not drawn)
not listed: CP203
inactive: all other assays above

OCl
not listed: CP203
inactive: all other assays above

COc1ccc(C(=O)c2ccc(C)cc2)c(O)c1
not listed: CP211
inactive: all other assays above

CN1C(C(=O)Nc2ccccn2)C(=O)c2sc(Cl)cc2S1(=O)=O (stereo not drawn)
not listed: CP237 | CP291
inactive: all other assays above

From PubChem BioAssay (NCATS)
